Records with an inconclusive call do not appear. Entries that show only a call come without a potency. A number with no mark means an inactive call. The source made the active and inactive calls. Calls follow the shape of the dose curve; as a rule, active = well fitted cell-killing curve with a large enough effect; inconclusive = small, poorly fitted or top-dose-only effect, or effect the other way; inactive = flat fitted curve, though single readings scatter.
The molecules below were run on CASKI (assay: Primary qHTS to identify gynecologic anti-cancer compounds using libraries of approved drugs and bioactive compounds (AID 1345084; also: nearly all actives have a fitted effect of over 55% in size)). Details: Gynecologic cancer cell panel viability, ATPlite luminescence, 48 h; series mostly up to 57.5 µM.
Summary of the method: (§1)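 Cell viability after 48 h drug treatment, ATPlite luminescence readout; five doses.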
Potency is read from the fitted curve at half-maximal effect.

SMILES | Potency | activity change, negative = cytotoxicity
COc1cc2c(cc1NS(=O)(=O)c1ccc(Br)cc1C)n(C)c(=O)n2C | inactive | –
COc1cc([C@H]2O[C@H](c3cc(OC)c4c(c3)OCO4)[C@H](C)[C@H]2C)cc(OC)c1OC | inactive | –
COc1cc2c(NC3CCN(C(C)C)CC3)nc(N3CCC(F)(F)CC3)nc2cc1OCCCN1CCCC1 | 31.6 µM (active) | –
COC1C(O)C(OC2CCC3(C)C(CCC45CCC6C7(COC(=O)C7)OC4(O)C6(C)CCC35)C2)OC(C)C1OC1OC(CO)C(OC2OC(CO)C(O)C(O)C2O)C(O)C1O (stereo not drawn) | – | 22.8% [at 11.6 µM]
Cn1cc(-c2cnn3c(N)c(Br)c(C4CCCNC4)nc23)cn1 (stereo not drawn) | inactive | –
COc1cc(N2CCC(N3CCN(C)CC3)CC2)ccc1Nc1ncc(Cl)c(Nc2ccccc2P(C)(C)=O)n1 | 10 µM (active) | –

Each molecule was assayed on Es-2 in the same assay as above. Details: Gynecologic cancer cell panel viability, ATPlite luminescence, 48 h; series mostly up to 57.5 µM.
Summary of the method: as §1

SMILES | Potency
C=C1C(=O)O[C@@H]2C3C(=C(C)[C@@H](O)[C@@H](OC(=O)/C(=C/C)COC(C)=O)[C@@H]12)C(=O)[C@H]1O[C@@]31C (stereo partly drawn) | 8.91 µM (active)
CCN1CCN(Cc2ccc(NC(=O)c3ccc(C)c(Oc4ccnc5[nH]ccc45)c3)cc2C(F)(F)F)CC1 | inactive
Cn1nc(-c2ccc(C(F)(F)F)cc2)nc2c(=O)n(C)c(=O)nc1-2 | 15.8 µM (active)
Cc1[nH]c2ccc(F)cc2c1-c1nc2c3cccnc3c3ncccc3c2[nH]1 | 14.1 µM (active)
COc1ccc(Oc2c(Cl)cnn(-c3cc(C)cc(C)c3)c2=O)cc1 | inactive
Cc1c(NC(=O)OCC2COCCN2)cn2ncnc(Nc3ccc4c(cnn4Cc4cccc(F)c4)c3)c12 (stereo not drawn) | inactive
COc1cc(O)c2c(c1)/C=C/C[C@H](O)[C@H](O)C(=O)/C=C\C[C@H](C)OC2=O | 15.8 µM (active)
C[C@H](Nc1ncnc2nc[nH]c12)c1cc2cccc(Cl)c2c(=O)n1-c1ccccc1 | inactive
C/C=C/C=C/C=C/C(=O)O[C@@H]1C=C2COC(=O)[C@]2(O)[C@@]2(C)CCCC(C)(C)[C@H]12 | inactive
CS/C=C/C(=O)O[C@@H]1CCC2=CC(=O)C(=C(C)C)C[C@]2(C)[C@H]1C | inactive
Cn1cc(-c2ccc(S(=O)(=O)n3ccc(/C=C/C(=O)Nc4ccccc4N)c3)cc2)cn1 | 8.91 µM (active)
CCCC(Nc1nc(-c2ccc(NC(=O)NCC)c(OC)c2)ncc1C)c1cccnc1 (stereo not drawn) | 0.251 µM (active)
CC(C)S(=O)(=O)NC[C@H](C)c1ccc(-c2ccc(CCNS(C)(=O)=O)cc2)cc1 | inactive
NCCOc1cc(C(=O)Nc2cc(OCCN)c3ccccc3n2)nc(C(=O)Nc2cc(OCCN)c3ccccc3n2)c1 | inactive
COc1ccc(CNc2nc(N(CCO)CCO)nc3c2ncn3C(C)C)cc1 | 22.4 µM (active)
Cc1cc(-c2nc(-c3ccc(OC(F)(F)F)cc3)no2)nn1Cc1ccnc(N2CCN(C3CC3)CC2)c1 | inactive
COc1ccc(Cl)c(Nc2ncnc3cc(OCC4CCN(C)CC4)c(OC)cc23)c1 | inactive
C=C1C(=O)O[C@H]2C3=C(C)CCC[C@]3(C)C(=O)C[C@@H]12 | 31.6 µM (active)
Cc1nc(-c2cn3c(n2)-c2ccc(-c4cnn(C(C)(C)C(N)=O)c4)cc2OCC3)n(C(C)C)n1 | inactive
COc1cc(Br)c(S(=O)(=O)Nc2ccc(Cl)c(O[C@@H]3CCN(C)C3)c2)cc1OC | inactive

What follows are molecules tested on HeLa in the same assay as above. Details: Gynecologic cancer cell panel viability, ATPlite luminescence, 48 h; series mostly up to 57.5 µM.
Summary of the method: as §1

SMILES | Potency | activity change, negative = cytotoxicity
CNc1ccc([N+](=O)[O-])c(Nc2ccc3[nH]ncc3c2)n1 | 25.1 µM (active) | –
C=C1C(=O)O[C@@H]2C3C(=C(C)[C@@H](O)[C@@H](OC(=O)/C(=C/C)COC(C)=O)[C@@H]12)C(=O)[C@H]1O[C@@]31C (stereo partly drawn) | inactive | –
CCN1CCN(Cc2ccc(NC(=O)c3ccc(C)c(Oc4ccnc5[nH]ccc45)c3)cc2C(F)(F)F)CC1 | inactive | –
Cn1nc(-c2ccc(C(F)(F)F)cc2)nc2c(=O)n(C)c(=O)nc1-2 | 20 µM (active) | –
FC(F)(F)c1ccc(/C=C/c2nc(COc3ccc(CCCCn4ccnn4)cc3)co2)cc1 | inactive | –
Cc1[nH]c2ccc(F)cc2c1-c1nc2c3cccnc3c3ncccc3c2[nH]1 | inactive | –
COc1ccc(Oc2c(Cl)cnn(-c3cc(C)cc(C)c3)c2=O)cc1 | inactive | –
Cc1c(NC(=O)OCC2COCCN2)cn2ncnc(Nc3ccc4c(cnn4Cc4cccc(F)c4)c3)c12 (stereo not drawn) | inactive | –
C[C@H](Nc1ncnc2nc[nH]c12)c1cc2cccc(Cl)c2c(=O)n1-c1ccccc1 | inactive | –
Cc1csc2c(N[C@@H](C)CN3CCN(S(=O)(=O)c4ccc(Cl)c(Cl)c4)CC3)ncnc12 | inactive | –
C=C1CC2OC(=O)C(COC)C2C(OC(=O)/C(C)=C\C)CC2(C)OC1=CC2=O (stereo not drawn) | inactive | –
N#CSc1cc(SC#N)c(N)nc1N | – | -2.58% [at 11.6 µM]
C/C=C/C=C/C=C/C(=O)O[C@@H]1C=C2COC(=O)[C@]2(O)[C@@]2(C)CCCC(C)(C)[C@H]12 | inactive | –
CS/C=C/C(=O)O[C@@H]1CCC2=CC(=O)C(=C(C)C)C[C@]2(C)[C@H]1C | inactive | –
Cn1cc(-c2ccc(S(=O)(=O)n3ccc(/C=C/C(=O)Nc4ccccc4N)c3)cc2)cn1 | 10 µM (active) | –
CCCC(Nc1nc(-c2ccc(NC(=O)NCC)c(OC)c2)ncc1C)c1cccnc1 (stereo not drawn) | 0.158 µM (active) | –

SMILES | Potency | activity change, negative = cytotoxicity
CNC1CN(c2ccc3c(=O)c(C(=O)O)cn(-c4nccs4)c3n2)CC1OC (stereo not drawn) | – | -22.6% [at 11.6 µM]
CC(C)S(=O)(=O)NC[C@H](C)c1ccc(-c2ccc(CCNS(C)(=O)=O)cc2)cc1 | inactive | –
Cc1cc(N2CCN(C(=O)Oc3ccc(-c4ccccc4)cn3)CC2)c2ccccc2n1 | inactive | –
Cc1cc(-c2nc(-c3ccc(OC(F)(F)F)cc3)no2)nn1Cc1ccnc(N2CCN(C3CC3)CC2)c1 | inactive | –
C=C(NC(=O)C(=C)NC(=O)c1csc(C2=NC3c4csc(n4)C4NC(=O)c5csc(n5)C(C(C)(O)C(C)O)NC(=O)C5CSC(=N5)/C(=C/C)NC(=O)C(C(C)O)NC(=O)c5csc(n5)C3(CC2)NC(=O)C(C)NC(=O)C(=C)NC(=O)C(C)NC(=O)C(C(C)CC)NC2C=Cc3c(C(C)O)cc(nc3C2O)C(=O)OC4C)n1)C(N)=O (stereo not drawn) | inactive | –
COc1ccc(Cl)c(Nc2ncnc3cc(OCC4CCN(C)CC4)c(OC)cc23)c1 | inactive | –
C=C1C(=O)O[C@H]2C3=C(C)CCC[C@]3(C)C(=O)C[C@@H]12 | inactive | –
COc1cc(/C=C2\CCCN([C@@H](C)c3ccc(F)cc3)C2=O)ccc1-n1cnc(C)c1 | inactive | –
Cc1nc(-c2cn3c(n2)-c2ccc(-c4cnn(C(C)(C)C(N)=O)c4)cc2OCC3)n(C(C)C)n1 | inactive | –
COc1cc2c(cc1NS(=O)(=O)c1ccc(Br)cc1C)n(C)c(=O)n2C | inactive | –
COc1cc([C@H]2O[C@H](c3cc(OC)c4c(c3)OCO4)[C@H](C)[C@H]2C)cc(OC)c1OC | inactive | –
CC(C)=C1C[C@@]2(C)C(=CC1=O)CC[C@@H](OC(=O)/C(C)=C/CO)[C@@H]2C | inactive | –
COC1C(O)C(OC2CCC3(C)C(CCC45CCC6C7(COC(=O)C7)OC4(O)C6(C)CCC35)C2)OC(C)C1OC1OC(CO)C(OC2OC(CO)C(O)C(O)C2O)C(O)C1O (stereo not drawn) | – | -19.8% [at 11.6 µM]
COc1cc(Br)c(S(=O)(=O)Nc2ccc(Cl)c(O[C@@H]3CCN(C)C3)c2)cc1OC | inactive | –
CC(C)C[C@@H]1NC(=O)[C@@H]2C[C@@]34C[C@@H]5[C@@]6(C)CCCC(C)(C)C6CC[C@@]5(C)N(c5ccccc53)[C@H]4N2C1=O (stereo partly drawn) | inactive | –
COc1cc(N2CCC(N3CCN(C)CC3)CC2)ccc1Nc1ncc(Cl)c(Nc2ccccc2P(C)(C)=O)n1 | 6.31 µM (active) | –
